This passage reports AC50 and outcome results from PubChem BioAssay (EPA / NIEHS).

Assay [1] is described as follows: CCTE_Mundy_HCI_Cortical_Synap_Neur_Matur_CellBodySpotCount: CCTE's Synaptogenesis and Neurite Maturation Assay in rat cortical cells for Cell Body Spot Count, Mundy Lab (AID 2284223). In a few lines:
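Rat primary cortical cultures received AraC at DIV 5 to arrest glia, were dosed with chemical at DIV 7 with media change, and were fixed at DIV 12 (288.33 h). Synaptophysin puncta on MAP2-positive cell bodies per neuron were counted by high-content imaging versus DMSO.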

Assay [2] in a line: CCTE_Mundy_HCI_hNP1_Pro_ResponderAvgInten: CCTE's Proliferation Assay in human neuroprogenitor cells, Mundy Lab (AID 2284224; active = hit-call score of the fitted dose curve at least 0.9, where 1 is the maximum). In a few lines: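 Proliferation was scored as BrdU labelling intensity in human neural progenitors derived from WA09 embryonic cells, measured 26.25 hours after chemical dosing. Activity was fitted relative to DMSO.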
Assay [3] can be described thus: BSK_BT_PBMCCytotoxicity: PBMC Cytotoxicity Assessment in the BioMAP Diversity Plus: BT Assay (AID 2284225).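 Also: PBMC viability measured by Alamar Blue dye reduction fluorescence.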 As to conditions: primary human B cells with PBMC. The procedure, abridged:
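PBMC (75,000/well) pretreated with compound 1 h, then activated with SEB and TSST-1 (20 ng/mL each final), incubated 90 h; Alamar Blue added 6 h, fluorescence read at 546/580 nm. Fitted relative to DMSO.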

The nature of assay [4]: BSK_BT_Bcell_Proliferation: Viability Assessment in the BioMAP Diversity Plus: BT Assay for B cell Proliferation (AID 2284227). The settings on record: primary human B cells with PBMC. In a few lines:
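SRB-based protein staining (0.1% SRB after 10% TCA fixation, 560 nm) quantifies proliferation in human B cells co-cultured with PBMC, 72 h post-dosing, with signal gain scored relative to DMSO negative control.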

Read-out in assay [5]: Interleukin 6 (IL6), IL6 (gene 3569)
In words: BSK_BT_xIL6: BioMAP Diversity Plus: BT Assay for Interleukin 6 (IL6) Biomarker Activity (AID 2284228). As to conditions: primary human B cells with PBMC. The procedure, abridged: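 Human B cell plus PBMC co-culture exposed to test chemical for 24 h; secreted IL-6 quantified by Luminex xMAP bead assay. Activity fitted in the positive direction against DMSO as negative control and baseline.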

Read-out in assay [6]: Interleukin 17A (IL17A), IL17A (gene 3605)
The assay can be described thus: BSK_BT_xIL17A: BioMAP Diversity Plus: BT Assay for Interleukin 17A (IL17A) Biomarker Activity (AID 2284229). The settings on record: primary human B cells with PBMC. The procedure, abridged: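 B cells co-cultured with PBMC were exposed to test chemicals, and secreted IL-17A was quantified 24 h after dosing by Luminex xMAP bead immunoassay. Activity was fitted in the gain direction against DMSO as baseline.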

Read-out in assay [7]: Vascular cell adhesion molecule 1 (VCAM1), VCAM1 (gene 7412)
In words: BSK_MyoF_VCAM1: BioMAP Diversity Plus: MyoF Assay for Vascular cell adhesion molecule 1 (VCAM1) Biomarker Activity (AID 2284231). The settings on record: primary human lung fibroblasts. In a few lines: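 Primary human lung fibroblasts were dosed with test chemical for 24 h, then cell-surface VCAM-1 was measured by ELISA. Activity was fitted in the positive direction against DMSO as negative control and baseline.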

A short description of assay [8]: UKN2_HCS_IMR90_cell_viability: Viability Assessment in the University of Konstanz (UKN) Leist Lab Neural Crest Cell Migration Assay in human induced IMR90 Pluripotent Stem Cells (UKN2) (AID 2284233).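 Also: viability of neural crest cells differentiated from IMR90 iPSC measured by calcein-AM fluorescence imaging; cells exposed to compound for 24 h after a 24 h migration phase.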 In a few lines: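 Human IMR90-derived neural crest cells were allowed to migrate for 24 h into a cell-free zone, then exposed to test chemicals for 24 h. Calcein-AM and Hoechst staining with high-content imaging gave viability, analysed against DMSO baseline.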

The nature of assay [9]: CCTE_Mundy_HCI_Cortical_NOG_NeuronCount: CCTE's Neurite Outgrowth Assay in rat cortical cells for Neuron Count, Mundy Lab (AID 2284236; active = hit-call score of the fitted dose curve at least 0.9, where 1 is the maximum;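 also: neurons counted by imaging betaIII-tubulin and Hoechst stained cortical cells; cells exposed to compound for about 48 hours before fixation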). In a few lines:
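Read-out: neuron number by high-content imaging of betaIII-tubulin (Alexa Fluor-488) and Hoechst-labelled rat primary cortical cells.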

A short description of assay [10]: CCTE_Mundy_HCI_Cortical_NOG_BPCount: CCTE's Neurite Outgrowth Assay in rat cortical cells for Branch Point Count, Mundy Lab (AID 2284237).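 As to AC50: branch points counted about two days after chemical exposure.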 The procedure, abridged:
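Measured 50.33 h after dosing, this morphology endpoint uses rat primary cortical cultures labelled for betaIII-tubulin. Branch points are quantified by high-content imaging, with DMSO as negative control and baseline.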

Read-out in assay [11]: Collagen I, COL1A1 (gene 1277)
In words: BSK_MyoF_CollagenI: BioMAP Diversity Plus: MyoF Assay for Collagen I Biomarker Activity (AID 2284238). As to conditions: primary human lung fibroblasts. In a few lines: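 Human lung fibroblasts were exposed to test chemical for 24 h, then Collagen I was quantified by ELISA. Activity was fitted in the increasing direction against DMSO as the negative control and baseline.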

Read-out in assay [12]: Collagen III, COL3A1 (gene 1281)
In words: BSK_MyoF_CollagenIII: BioMAP Diversity Plus: MyoF Assay for Collagen III Biomarker Activity (AID 2284239). The settings on record: primary human lung fibroblasts. The procedure, abridged:
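Human lung fibroblasts were dosed with chemicals and, 24 hours later, collagen III was measured by ELISA. Activity was fitted in the positive direction against the DMSO negative-control baseline.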

The nature of assay [13]: CCTE_Mundy_HCI_hNP1_Casp3_7: CCTE's Caspase-Glo 3/7 Assay in human neuroprogenitor cells for Apoptosis, Mundy Lab (AID 2284240). The procedure, abridged: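 Apoptosis is scored by activated caspase-3/7 luminescence in WA09-derived neural progenitor cells, measured 26.5 h after chemical dosing. Values represent gain of signal relative to DMSO vehicle.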
The nature of assay [14]: CCTE_Mundy_HCI_hNP1_CellTiter: CCTE's Cell Titer-Glo 2 Assay in human neuroprogenitor cells for Viability, Mundy Lab (AID 2284241; active = hit-call score of the fitted dose curve at least 0.9, where 1 is the maximum). In a few lines: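 Human neural progenitor cells (hNP1, WA09-derived) were plated on poly-L-ornithine/laminin and grown 40 to 44 hours at 37 °C, 5% CO2 before chemical addition. Twenty-four hours later, ATP was measured by CellTiter-Glo luminescence; loss of signal versus DMSO indicates reduced viability.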

A short description of assay [15]: CCTE_Mundy_HCI_Cortical_Synap_Neur_Matur_NeuronCount: CCTE's Synaptogenesis and Neurite Maturation Assay in rat cortical cells for Neuron Count, Mundy Lab (AID 2284242; active = hit-call score of the fitted dose curve at least 0.9, where 1 is the maximum;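 also: hits reduce neuron count versus DMSO baseline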). In a few lines:
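Neuron number was scored by automated high-content imaging of Hoechst- and MAP2-labelled rat primary cortical cells. Glial growth was arrested with AraC at DIV 5, compounds were applied from DIV 7, and cultures ended at DIV 12.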

Read-out in assay [16]: Interleukin 17F (IL17F), IL17F (gene 112744)
In words: BSK_BT_xIL17F: BioMAP Diversity Plus: BT Assay for Interleukin 17F (IL17F) Biomarker Activity (AID 2284243). As to conditions: primary human B cells with PBMC. The procedure, abridged:
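B cell/PBMC co-culture (human primary), 24 h compound exposure; sIL-17F by Luminex xMAP; gain-of-signal fit vs DMSO baseline.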

Read-out in assay [17]: Actin alpha 1 (ACTA1), ACTA1 (gene 58)
The assay can be described thus: BSK_MyoF_ACTA1: BioMAP Diversity Plus: MyoF Assay for Actin alpha 1 (ACTA1) Biomarker Activity (AID 2284244). As to conditions: primary human lung fibroblasts. The procedure, abridged:
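Lung fibroblasts, human primary, 24 h compound exposure → a-SMA ELISA. Positive-direction fit vs DMSO control.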

Read-out in assay [18]: Secreted IgG (sIgG), gene 3500
The assay can be described thus: BSK_BT_sIgG: BioMAP Diversity Plus: BT Assay for Secreted IgG (sIgG) Biomarker Activity (AID 2284226). The settings on record: primary human B cells with PBMC. The procedure, abridged:
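Read-out: ELISA for secreted IgG after 24 h of chemical exposure in a B cell plus PBMC co-culture. Values reflect upward-direction fitting against DMSO negative controls.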

Read-out in assay [19]: Tumor necrosis factor (Homo sapiens) (UniProt P01375)
In words: BSK_BT_xTNFa: BioMAP Diversity Plus: BT Assay for Tumor necrosis factor alpha (TNF-alpha) Biomarker Activity (AID 2284230). The settings on record: primary human B cells with PBMC. In a few lines:
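Compounds were added to a B cell plus PBMC co-culture, and after 24 h secreted TNF-alpha was quantified with Luminex xMAP technology, with responses fitted upward from the DMSO control.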

The nature of assay [20]: UKN4_HCS_LUHMES_cell_viability: Viability Assessment in the University of Konstanz (UKN) Leist Lab Neurite Outgrowth Assay in human LUHMES cells (UKN4) (AID 2284232). The procedure, abridged: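 Fluorescence intensity from high-content imaging of Hoechst H-33342/calcein-AM-stained cells served as the viability read-out. Human LUHMES precursors were differentiated 2 days, replated and treated 24 h; curves were fitted bidirectionally against DMSO.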

Structures are written as SMILES. Results filed as inconclusive are left out. Activity calls are given as the source filed them. The calls were made as follows, unless noted: active = hit-call score of the fitted dose curve at least 0.9, where 1 is the maximum; inactive = score below 0.9.

Tumor necrosis factor (Homo sapiens), sequence (P01375 whole entry, looked up): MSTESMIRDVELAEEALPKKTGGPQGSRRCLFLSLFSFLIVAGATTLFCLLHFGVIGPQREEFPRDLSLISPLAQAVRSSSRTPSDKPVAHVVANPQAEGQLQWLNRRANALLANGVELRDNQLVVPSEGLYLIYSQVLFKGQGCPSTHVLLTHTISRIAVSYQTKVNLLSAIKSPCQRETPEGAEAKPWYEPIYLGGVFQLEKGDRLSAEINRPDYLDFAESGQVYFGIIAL

In the case of `Cc1ccccc1OP(=O)(Oc1ccccc1C)Oc1ccccc1C`, the AC50 (usually the concentration giving half of the maximal activity seen) in assay [1] is 4.04 µM (active); in assay [2], 25.8 µM (active); in [4] it was 34.4 µM (active); in [5] it was 20 µM (active); in [6], 24.7 µM (active); in assay [7], 11.4 µM (active). The AC50 is 8.46 µM (active) in assay [8]; 24.1 µM (active) in assay [9]; 18 µM (active) in [10]; 9.92 µM (active) in assay [11]; 10 µM (active) in assay [12]; 10.8 µM (active) in assay [13]. Further, the AC50 in assay [14] was 18.3 µM (active); in assay [15], 2.83 µM (active); in assay [16], 27.3 µM (active); in assay [17] it was 9.16 µM (active). For the same molecule, the result in assay [3] was inactive.
Turning to `CC(C=O)Cc1ccc2c(c1)OCO2` (stereo not given), the result in assay [3], in [18], in assay [4], in assay [5], in [6] and in assay [7] was inactive. Besides, the outcome in assay [11], in assay [12], in [16] and in [17] was inactive.
Regarding `Nc1ccc(N)cc1`, the result in assay [3], in assay [18], in [4], in [5], in assay [6] and in assay [19] was inactive. Besides, the outcome in assay [7], in [11], in assay [12], in [16] and in assay [17] was inactive.
For `CCOP(=O)(OCC)SCCSCC`, the result in [3], in assay [18], in [4], in assay [5], in [6] and in [7] was inactive. The result in [11], in [12], in assay [16] and in assay [17] was inactive.
Regarding `Cc1cc(C(F)(C(F)(F)F)C(F)(F)F)ccc1NC(=O)c1cccc(I)c1C(=O)NC(C)(C)CS(C)(=O)=O`, the outcome in assay [1], in [2], in assay [20], in assay [9], in assay [10] and in assay [13] was inactive. In addition, the molecule was called inactive in [14].
For the molecule `Cc1ccc2nc3sc(=O)sc3nc2c1`, the result in [3], in [5], in assay [6], in [19], in [11] and in [12] was inactive. Besides, the outcome in [16] and in assay [17] was inactive. Further, the AC50 in [4] is 5 µM (active); in assay [7], 7.88 µM (active).
For the molecule `c1ccc2sc(SNC3CCCCC3)nc2c1`, the AC50 was 30.8 µM (active) in assay [3]; 32 µM (active) in assay [18]; 29.3 µM (active) in assay [4]; 20 µM (active) in [6]; 32.1 µM (active) in [16]. The outcome in assay [5], in assay [7], in assay [11], in assay [12] and in assay [17] was inactive.
